In the supplement of paper PMC11417369:
± gives the standard deviation of the averaged measurements. Whole data set: some 25,000 sequences, median “ln(normalized median fluorescence intensity)” near 8.6, cut for the highest 2% near 10. The list comes from a sample in which the highest values are over-represented; it also holds similar and randomly drawn sequences.

System: PfAP2-EXP AP2 domain (GST-tagged)
Experiment: gcPBM binding intensity (ln(normalized median fluorescence intensity)); higher = stronger DNA binding
How it was run: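 Binding of GST-tagged P. falciparum DNA-binding domains, expressed in E. coli and used at about 25 μg on average, was carried out for 1 h in 1× PBS containing 1% milk, 0.2 mg/ml BSA, 0.5% salmon testes DNA and 0.03% Triton X-100. The target was an Agilent 4 × 180k array of primer-extended double-stranded 36-bp intergenic genomic probes plus negative controls, read with Alexa488 anti-GST antibody at 488 nm. Binding intensity is the highest Masliner-normalised natural-log median intensity across replicate spots of either probe orientation.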

Sequence | gcPBM binding intensity (ln)
AGAAAAGAGAGAAAAACATGCACATGATATTATAAA [TGCATGCA_site120] | 8.62 ± 0.53
AATAAATTATATATCACACATATATATTTATATTTA [CACACA_site5964] | 8.13 ± 0.23
ACAACATATGTTATCACACACATATAAATATAAATA [CACACA_site7038] | 8.41 ± 0.54
GTATATATATATTTATGTACTTACCTACATAATTAT [XGTACX_site4435] | 8.84 ± 0.24
TTTTTCTTTTTTACAGTGCATAAATATATGTATTGT [GTGCAC_site9399] | 8.61 ± 0.32
GTGTGTTGTATATACTGTACATACTTTATATATAGT [XGTACX_site1876] | 8.63
GAAAGAATAAAATAAACATGCAAATAAAACATAAAA [TGCATGCA_site471] | 9.27 ± 0.25
GTTATAAATGCATATACACACATACGTACATACATA [CACACA_site7655] | 8.79 ± 0.23
CTCATCCTTACATACACACACATATATATATATATA [CACACA_site103] | 10.2 ± 0.29
AACTTATTTAAATTCACACATATATAAAATACTTAT [CACACA_site4394] | 8.38 ± 0.42
AATAACCACGGACACACACACATATATATATATATA [CACACA_site5873] | 10.2 ± 0.46
AAAACAAACAGACACACACACATATATATATATATA [CACACA_site3655] | 10.3 ± 0.21
TTTATAATTTATATCACACATATATCTGTAATAAAT [CACACA_site5048] | 8.24 ± 0.44
TATATATATAAATACACACACACATATATATATATA [CACACA_site4585] | 10 ± 0.16
TATTTTCCATGAGGTAGTACACATTAAAAAATCGTT [XGTACX_site6887] | 8.44 ± 0.29
AAGAAAAAAAAAAAAACACACATATATATATATATA [CACACA_site2027] | 10.2 ± 0.13
AAATAAAAAGGGTGCACACAAAAATATATATATATA [CACACA_site1728] | 10.5 ± 0.6
TTTTTCAGAAAAGAAACACACATATAAATATTTATA [CACACA_site7170] | 8.47 ± 0.46
CATATACACCAACACACACACACACCCACAAAAAAA [CACACA_site496] | 8.53 ± 0.4
ATATATATATATATATATATATATATATATAAGTGG [XGTACX_negctrl_site90] | 9.94 ± 0.35
AGAGAAGAAAACAAAACACACACATATATCTTAATA [CACACA_site8699] | 8.63 ± 0.71
TTAGCAACTATTACTACACACATTTGTATTTAATTT [CACACA_site4961] | 8.49 ± 0.35

Sequence | gcPBM binding intensity (ln)
ACACATATATAAATATGTACATATATATATATACAT [XGTACX_site1595] | 8.61 ± 0.23
CTGTGTTTTGGTTGTACACACGCTACATTCTATATT [CACACA_site2698] | 9.16 ± 0.28
CACAGACACGGACACACACACATATATAATATATAT [CACACA_site4495] | 8.84 ± 0.33
AATAAATATATATACACACCCATATATATATATATA [CACACA_site2595] | 10.1 ± 0.42
AAAAATTTAAGTGGGGGTACATTTTTTTAACACCTT [XGTACX_site1093] | 9.46 ± 0.48
ATTTTTGTTATTACATGTACCCATAATTATTATTAA [XGTACX_site3558] | 9.22 ± 0.44
TCTCTAACTTTTAATACACACAAATAAATAAATAAA [CACACA_site6245] | 8.47 ± 0.35
ATGTAAGTTGTGCATTCACACACATATATATATATA [CACACA_site9086] | 10.2 ± 0.2
ATATGTTATATAAATATATATATATATATATATATA [TGCATGCA_negctrl_site594] | 10.1 ± 0.33
CATATATACGCATACACACACACACCCACACCCACA [CACACA_site1725] | 8.79 ± 0.52
GTTACATACATATACACACACATATATATATATATA [CACACA_site901] | 9.99 ± 0.35
GAAACGTTTTTGAGTAGTACACACACAATAAGGATG [XGTACX_site6809] | 9.02 ± 0.45
TCATAAAAGATTAAGTGTACATGTGCTACTCTTATA [XGTACX_site6255] | 8.34 ± 0.25
AAAACTTGTCAGAATGGACACACGAATTAAAGGCCT [CACACA_site1215] | 8.79 ± 0.52
AGGATACACGGACACACACACATATATATATATATA [CACACA_site4654] | 10.2 ± 0.28
TATATAGTAATTTATTCACACAATTGGCACACCTCA [CACACA_site4679] | 8.71 ± 0.35
TTTCTTCATTTTTTCACACATAAGAAAATATAATCA [CACACA_site4275] | 8.46 ± 0.46
CCACTGTATGAATGCACACATTCATAGAATTGCTAT [CACACA_site2676] | 8.79 ± 0.28
CAAAGTATTATGATTACACACATGTGCTTTTTTCTT [CACACA_site163] | 8.57 ± 0.42
ATAATAAAAATATATACATGCATTATTATATATATA [TGCATGCA_site799] | 8.97 ± 0.16
ATATATATATATATATGTACATATATTCGATTATTA [XGTACX_site557] | 10.29 ± 0.049
